# Test results: PubChem BioAssay AID1159580 (chemical genetic matrix, 2015)
# About 2,000 (36%) of roughly 5,500 compounds were called active. Not shown: some 18% with an inconclusive outcome. The list shows a part of the results. Unmarked numbers belong to inactive results. Rule as the data show it: active = normalized growth mostly below about 0.91 (no sharp cut-off); inconclusive = no clear call, values can overlap the other calls; inactive = mostly above about 0.92.
# Test: chemical genetic growth profiling, strain panel (AID 1159580);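 also: tested at 20 µM; growth read once vehicle control cultures reached saturation at 30 °C; 1 = growth at the plate median or of vehicle wells; lower values mean less growth of the strain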
# Settings: S. cerevisiae deletion strains, growth OD
# [1] = locus YHR030C, strain SLT2, active compounds read low
# [2] = locus YHR079C, strain IRE1, active compounds read low
# [3] = locus YJL095W, strain BCK1, active compounds read low
# [4] = locus YJR066W, strain TOR1, active compounds read low
# [5] = locus YLR113W, strain HOG1, active compounds read low
# [6] = locus YNL183C, strain NPR1, active compounds read low
# [7] = locus YOR231W, strain MKK1, active compounds read low
# [8] = locus YPL256C, strain CLN2, active compounds read low
# [9] = locus YAL013W, strain DEP1, active compounds read low
# [10] = locus YAL040C, strain CLN3, active compounds read low
# [11] = locus YCL061C, strain MRC1 (second series), active compounds read low
# [12] = locus YDR150W, strain NUM1, active compounds read low
# [13] = locus YDR363W, strain ESC2, active compounds read low
# [14] = locus YER002W, strain NOP16, active compounds read low
# [15] = locus YJR075W, strain HOC1, active compounds read low
# [16] = locus YMR263W, strain SAP30, active compounds read low
# [17] = locus YNL153C, strain GIM3, active compounds read low
# [18] = locus YNL197C, strain WHI3, active compounds read low
# [19] = locus YNL224C, strain SQS1, active compounds read low
# [20] = locus YNL322C, strain KRE1, active compounds read low
# [21] = locus YOR083W, strain WHI5 (second series), active compounds read low
# [22] = locus YPL055C, strain LGE1, active compounds read low
# [23] = locus YPL241C, strain CIN2, active compounds read low
compound,measurement,setting,value
CC(=O)NCCCS(=O)(=O)O,normalized growth,"locus YAL021C, strain ccr4, active compounds read low",0.994
same,normalized growth,"locus YAL026C, strain drs2, active compounds read low",1.02
same,normalized growth,"locus YAL030W, strain snc1, active compounds read low",1.01
same,normalized growth,"locus YBL061C, strain skt5, active compounds read low",1.01
same,normalized growth,"locus YBR009C, strain hhf1, active compounds read low",1.02
same,normalized growth,"locus YBR023C, strain chs3, active compounds read low",1.02
same,normalized growth,"locus YBR171W, strain sec66, active compounds read low",1.03
same,normalized growth,"locus YBR231C, strain swc5, active compounds read low",1.02
same,normalized growth,"locus YBR279W, strain paf1, active compounds read low",1.02
same,normalized growth,"locus YCL011C, strain gbp2, active compounds read low",1.01
same,normalized growth,"locus YCL016C, strain dcc1, active compounds read low",1.02
same,normalized growth,"locus YCL061C, strain MRC1, active compounds read low",1.02
same,normalized growth,"locus YCL069W, strain vba3, active compounds read low",1.01
same,normalized growth,"locus YCR088W, strain abp1, active compounds read low",1.01
same,normalized growth,"locus YDL005C, strain med2, active compounds read low",1.01
same,normalized growth,"locus YDL040C, strain nat1, active compounds read low",1.02
same,normalized growth,"locus YDR001C, strain nth1, active compounds read low",1.01
same,normalized growth,"locus YDR069C, strain doa4, active compounds read low",1.01
same,normalized growth,"locus YDR137W, strain rgp1, active compounds read low",1.03
same,normalized growth,"locus YDR159W, strain sac3, active compounds read low",1.01
same,normalized growth,"locus YDR195W, strain ref2",1.02
same,normalized growth,"locus YDR297W, strain sur2, active compounds read low",1.01
same,normalized growth,"locus YDR334W, strain swr1, active compounds read low",1.01
same,normalized growth,"locus YDR335W, strain msn5, active compounds read low",1.01
same,normalized growth,"locus YDR392W, strain spt3, active compounds read low",0.984
same,normalized growth,"locus YEL003W, strain gim4, active compounds read low",1.01
same,normalized growth,"locus YEL037C, strain rad23, active compounds read low",1.01
same,normalized growth,"locus YEL061C, strain CIN8 (second series), active compounds read low",1
same,normalized growth,"locus YER015W, strain faa2, active compounds read low",1.01
same,normalized growth,"locus YER016W, strain bim1, active compounds read low",1.02
same,normalized growth,"locus YER111C, strain swi4, active compounds read low",1.02
same,normalized growth,"locus YER155C, strain BEM2 (second series), active compounds read low",1.04
same,normalized growth,"locus YFR010W, strain ubp6, active compounds read low",1.01
same,normalized growth,"locus YGL167C, strain pmr1, active compounds read low",1.01
same,normalized growth,"locus YGL173C, strain kem1, active compounds read low",1.02
same,normalized growth,"locus YGL227W, strain vid30, active compounds read low",1.02
same,normalized growth,"locus YGL240W, strain doc1, active compounds read low",1.02
same,normalized growth,"locus YGL253W, strain hxk2, active compounds read low",1.01
same,normalized growth,"locus YHR013C, strain ard1, active compounds read low",1.05
same,normalized growth,"locus YHR027C, strain rpn1, active compounds read low",1.01
same,normalized growth,[1],1.03
same,normalized growth,[2],1.04
same,normalized growth,"locus YHR142W, strain chs7, active compounds read low",1.01
same,normalized growth,"locus YJL092W, strain hpr5, active compounds read low",1.01
same,normalized growth,"locus YJL095W, strain BCK1 (second series), active compounds read low",1.01
same,normalized growth,[3],1.01
same,normalized growth,"locus YJL115W, strain asf1, active compounds read low",1.01
same,normalized growth,"locus YJL129C, strain trk1, active compounds read low",1.01
same,normalized growth,"locus YJL154C, strain vps35, active compounds read low",1.01
same,normalized growth,"locus YJL164C, strain tpk1, active compounds read low",1
same,normalized growth,"locus YJL166W, strain qcr8, active compounds read low",1.02
same,normalized growth,"locus YJL187C, strain SWE1, active compounds read low",1.01
same,normalized growth,[4],0.989
same,normalized growth,"locus YKL160W, strain elf1, active compounds read low",1.02
same,normalized growth,"locus YKR026C, strain gcn3, active compounds read low",0.993
same,normalized growth,"locus YKR091W, strain srl3, active compounds read low",1.02
same,normalized growth,"locus YLL001W, strain dnm1, active compounds read low",1.02
same,normalized growth,"locus YLL026W, active compounds read low",1.02
same,normalized growth,"locus YLL041C, strain sdh2, active compounds read low",1.01
same,normalized growth,"locus YLR027C, strain aat2, active compounds read low",1.02
same,normalized growth,[5],0.97
same,normalized growth,"locus YLR221C, strain rsa3, active compounds read low",1.01
same,normalized growth,"locus YLR258W, strain gsy2, active compounds read low",1.01
same,normalized growth,"locus YLR262C, strain YPT6 (second series), active compounds read low",1.02
same,normalized growth,"locus YLR320W, strain mms22, active compounds read low",1.01
same,normalized growth,"locus YLR342W, strain FKS1, active compounds read low",1.01
same,normalized growth,"locus YLR357W, strain rsc2, active compounds read low",1.06
same,normalized growth,"locus YLR370C, strain arc18, active compounds read low",1.01
same,normalized growth,"locus YLR384C, strain iki3, active compounds read low",1.02
same,normalized growth,"locus YML120C, strain ndi1, active compounds read low",1.01
same,normalized growth,"locus YMR058W, strain fet3, active compounds read low",1.02
same,normalized growth,"locus YMR125W, strain sto1, active compounds read low",1.03
same,normalized growth,"locus YMR129W, active compounds read low",1
same,normalized growth,"locus YMR205C, strain PFK2, active compounds read low",1.03
same,normalized growth,"locus YMR231W, strain pep5, active compounds read low",1.01
same,normalized growth,"locus YNL071W, strain lat1, active compounds read low",1.02
same,normalized growth,[6],1
same,normalized growth,"locus YNL209W, strain ssb2, active compounds read low",1.01
same,normalized growth,"locus YNL248C, strain rpa49, active compounds read low",1.01
same,normalized growth,"locus YNL322C, strain KRE1 (second series), active compounds read low",1.01
same,normalized growth,"locus YNR049C, strain mso1, active compounds read low",1.02
same,normalized growth,"locus YOR001W, strain rrp6, active compounds read low",1.01
same,normalized growth,"locus YOR070C, strain gyp1, active compounds read low",1.01
same,normalized growth,"locus YOR080W, strain dia2, active compounds read low",1.01
same,normalized growth,"locus YOR083W, strain WHI5, active compounds read low",0.998
same,normalized growth,"locus YOR106W, strain vam3, active compounds read low",1.01
same,normalized growth,[7],1.02
same,normalized growth,"locus YOR265W, strain rbl2, active compounds read low",1.01
same,normalized growth,"locus YOR270C, strain vph1, active compounds read low",1.04
same,normalized growth,"locus YOR290C, strain snf2, active compounds read low",1.01
same,normalized growth,"locus YPL051W, strain arl3, active compounds read low",1.01
same,normalized growth,"locus YPL078C, strain atp4, active compounds read low",1.02
same,normalized growth,"locus YPL106C, strain sse1, active compounds read low",1.02
same,normalized growth,"locus YPL240C, strain hsp82, active compounds read low",1.01
same,normalized growth,[8],1.02
CCCCCCCC/C=C\CCCCCCCC(=O)NCCO,normalized growth,[9],1.01
same,normalized growth,[10],1.01
same,normalized growth,[11],1
same,normalized growth,[12],1
same,normalized growth,[13],0.974
same,normalized growth,[14],1.02
same,normalized growth,[15],1
same,normalized growth,[16],0.994
same,normalized growth,[17],0.981
same,normalized growth,"locus YNL175C, strain NOP13, active compounds read low",0.963
same,normalized growth,[18],0.989
same,normalized growth,[19],1
same,normalized growth,[20],0.978
same,normalized growth,[21],0.999
CCCCCCCCCCCCCCCC(=O)NCCO,normalized growth,[10],1.02
same,normalized growth,[11],1.01
same,normalized growth,[13],1.02
same,normalized growth,[14],1.01
same,normalized growth,[15],1.01
same,normalized growth,"locus YMR307W, strain GAS1, active compounds read low",1
same,normalized growth,[18],1.03
same,normalized growth,[19],0.823 (active)
same,normalized growth,[21],1.02
same,normalized growth,[22],1.02
same,normalized growth,[23],0.999
CCCCCCNC(=O)NCCCCCC,normalized growth,[9],0.958
same,normalized growth,"locus YBR229C, strain ROT2, active compounds read low",0.931
same,normalized growth,"locus YDL101C, strain DUN1, active compounds read low",0.983
same,normalized growth,"locus YDL134C, strain PPH21, active compounds read low",0.925
same,normalized growth,[12],0.931
same,normalized growth,"locus YEL061C, strain CIN8, active compounds read low",0.939
same,normalized growth,"locus YGR078C, strain PAC10, active compounds read low",0.933
same,normalized growth,[1],0.858
same,normalized growth,"locus YHR087W, strain rtc3, active compounds read low",0.955
same,normalized growth,"locus YJR043C, strain POL32, active compounds read low",0.942
same,normalized growth,[15],0.894
same,normalized growth,"locus YLR039C, strain RIC1, active compounds read low",0.76 (active)
same,normalized growth,"locus YLR058C, strain SHM2 (second series), active compounds read low",0.933 (active)
same,normalized growth,"locus YLR085C, strain ARP6, active compounds read low",0.881
same,normalized growth,"locus YLR262C, strain YPT6, active compounds read low",0.723 (active)
same,normalized growth,"locus YML094W, strain GIM5, active compounds read low",0.991
same,normalized growth,"locus YMR219W, strain ESC1, active compounds read low",0.924 (active)
same,normalized growth,[16],0.98
same,normalized growth,[17],0.986
same,normalized growth,"locus YNL298W, strain CLA4 (second series), active compounds read low",0.991
same,normalized growth,[20],0.914 (active)
same,normalized growth,"locus YNR030W, strain Alg12, active compounds read low",0.918
same,normalized growth,"locus YOL006C, strain TOP1, active compounds read low",0.858
same,normalized growth,[22],0.959
same,normalized growth,[23],0.982
same,normalized growth,"locus YPR135W, strain CTF4, active compounds read low",0.824
CC(C)(CO)C(O)C(=O)NCCC(=O)NCCSSCCNC(=O)CCNC(=O)C(O)C(C)(C)CO (centres undefined),normalized growth,[1],0.954
same,normalized growth,[2],0.973
same,normalized growth,[3],0.968
same,normalized growth,[4],0.897
same,normalized growth,[5],0.951
same,normalized growth,[6],0.89
same,normalized growth,[7],0.955
same,normalized growth,[8],0.951
